Experimental data as given in PubChem BioAssay AID624377 (The Scripps Research Institute Molecular Screening Center, 2012).
In all, about 360,000 compounds went through this assay and about 680 (0.19%) were called active. The full list was thinned out, with actives kept by preference. Unmarked numbers belong to inactive results. Cut-off read from the data, not from the text of the source: active = inhibition above about 25%; inactive = the rest.

Target: Arf-GAP with SH3 domain, ANK repeat and PH domain-containing protein 1 (Homo sapiens) (UniProt Q9ULH1)
Assay: inhibitors of human ASAP1 ArfGAP activity, primary screen, biochemical, fluorescence polarization (AID 624377);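 note: 0% = vehicle with enzyme and substrate and 100% = no enzyme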
Conditions: ASAP1-stimulated ARF1 GTP hydrolysis, GDP FP detection; at 16.5 µM; hits give high values

Chain of Arf-GAP with SH3 domain, ANK repeat and PH domain-containing protein 1 (Homo sapiens) (Q9ULH1 325-724 limits assumed): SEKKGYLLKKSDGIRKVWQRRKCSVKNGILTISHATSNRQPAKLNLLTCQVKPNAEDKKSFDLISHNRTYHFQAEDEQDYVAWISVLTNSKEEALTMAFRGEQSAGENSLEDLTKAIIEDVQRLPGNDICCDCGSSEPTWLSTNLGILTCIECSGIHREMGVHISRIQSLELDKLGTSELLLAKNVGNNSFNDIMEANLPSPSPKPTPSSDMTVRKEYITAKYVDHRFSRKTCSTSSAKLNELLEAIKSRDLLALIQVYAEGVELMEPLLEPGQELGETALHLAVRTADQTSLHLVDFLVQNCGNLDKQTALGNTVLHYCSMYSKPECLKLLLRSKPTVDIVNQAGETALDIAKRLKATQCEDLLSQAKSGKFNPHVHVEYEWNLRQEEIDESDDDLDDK

First: COC(=O)[C@]12C[C@H](CC(=O)NCCC(C)C)C(=O)N(CCc3ccc(OC)c(OC)c3)C1=C[C@H](C(C)(C)C)O[C@@H]2C
Second: COC(=O)[C@]12C[C@H](CC(=O)NCCc3ccccc3OC)C(=O)N(Cc3ccccc3)C1=C[C@H](C(C)C)O[C@@H]2C1CC1
The inhibition of the first is higher: 10.4% for the first, -3.14% for the second.

First: Cc1nc(NC(=O)C(C)(C)C)sc1[N+](=O)[O-]
Second: CN1CCCCC(NC(=O)C(C)(C)C)C1=O (stereo not drawn)
The inhibition of the first is higher: -0.12% for the first, -1.72% for the second.

Going from `Nc1ncnc2c1ncn2[C@@H]1O[C@H](C(=O)N[C@@H](CCc2ccccc2)C(=O)N2CCCN(Cc3cccs3)CC2)[C@@H](O)[C@H]1O` to `CN(C)C(=O)N1CCN(C(=O)[C@@H](Cc2ccccc2)NC(=O)[C@H]2O[C@@H](n3ccc(N)nc3=O)[C@H](O)[C@@H]2O)CC1`, the inhibition falls from -0.42% to -4.92%.

Compared with `COC(=O)C1=C(C)N(Cc2ccc(C(F)(F)F)cc2)C(=NCc2ccccc2)NC1c1ccccc1C(F)(F)F` (stereo not drawn), `COC(=O)C1=C(C)N(Cc2cccc(C(F)(F)F)c2)C(=NCc2ccccc2)NC1c1ccccc1C(F)(F)F` (stereo not drawn) is higher in inhibition: -2.57% for the first, 11.8% for the second.

Going from `COCCNC(=S)N(C)[C@H]1C[C@H]2c3[nH]c4ccccc4c3CCN2C[C@H]1[C@H](C)O` to `CN[C@H]1C[C@H]2c3[nH]c4c(-c5ccccc5)cccc4c3CCN2C(=O)[C@H]1[C@H](C)O`, the inhibition falls from 6.89% to -4.1%.

First: O=C(NN=Cc1ccco1)C(=O)Nc1ccc(Cl)c([N+](=O)[O-])c1
Second: O=C(N/N=C/c1cccc([N+](=O)[O-])c1)C1CC(=O)N(c2ccc(Br)cc2)C1 (stereo not drawn)
The inhibition of the first is higher: 3.05% for the first, -8.22% for the second.

First: COC(=O)[C@H](CC(C)C)NS(=O)(=O)c1c(F)cccc1F
Second: COC(=O)C1=C(C)NC(=O)/C1=C/c1ccc(CNS(=O)(=O)c2ccc(C)cc2)o1
The inhibition of the first is higher: 0.11% for the first, -2.9% for the second.

Compared with `CCc1ccc(C2=CC(=O)CC(C)(C)C2=O)cc1`, `CCOC(=O)c1ccc(NC(=O)c2c(N)n(C)c(=O)[nH]c2=O)cc1` is higher in inhibition: -7.16% for the first, 10.2% for the second.

Going from `C=CC[C@]12C[C@@]3(O[C@H](c4ccc(C(F)(F)F)cc4)N=C3C[C@H](c3ccc(OC)cc3)[C@H]1C)N(C1CCN(Cc3ccccc3)CC1)C2=O` to `COc1ccc(-c2ccc3c(n2)CCCN3S(=O)(=O)c2ccc(C)cc2)cc1`, the inhibition falls from 5.12% to -10.4%.

First: CC(C)(C)c1ccc(S(=O)(=O)NCC2CCN(C(=O)C(=O)c3cc4ccccc4o3)CC2)cc1
Second: O=S(=O)(NCc1ccccc1)c1ccc(S(=O)(=O)N2CCCC2)cc1
The inhibition of the first is lower: -6.17% for the first, 16.8% for the second.

Going from `CCOC(=O)c1ccc(NC(=O)c2c(NCc3ccccc3)[nH]c(=O)[nH]c2=O)cc1` to `Cc1cc(NCCc2c[nH]c3ccccc23)ccc1Oc1cccnc1`, the inhibition rises from -2.85% to 6.6%.

Compared with `CCOC(=O)Cn1c2c(n(-c3ccc(F)cc3)c1=O)C=C(c1ccccc1)[C@@H](C)C(C(=O)N(C)C1CCCCC1)=C2`, `COc1ccccc1Cc1c(-c2ccc(F)cc2)nc2ccc(C)cn12` is lower in inhibition: -1.25% for the first, -3.6% for the second.

First: CCCc1ccc(OCc2ccc(C(=O)N/N=C/c3cccc([N+](=O)[O-])c3)o2)c(OC)c1
Second: COc1ccc(NC(=O)CSc2nnnn2-c2cccc(OC)c2)cc1
The inhibition of the first is lower: -0.67% for the first, 3.21% for the second.

First: COc1cccc(-c2cc(CNC(=O)[C@@H](Cc3ccccc3)NC(=O)[C@H]3O[C@@H](n4cnc(C(N)=O)n4)[C@H](O)[C@@H]3O)no2)c1
Second: CCCN1C(=O)c2[nH]nc(-c3ccccc3)c2C1c1ccccc1 (stereo not drawn)
The inhibition of the first is higher: 0.63% for the first, 0.41% for the second.

Going from `COC(=O)c1sc(N2CCN(Cc3ccccc3)CC2)nc1N` to `COC(=O)c1cc2c(c3c4ccccc4n(S(=O)(=O)c4cccc(C)c4)c13)C(=O)N(Cc1ccccc1)C2`, the inhibition falls from 6.27% to -7.05%.

Compared with `Cc1ccc(C)c(CN2CCC(CNC(=O)C3CCCN(c4ncnc5c4nc4n5CCCCC4)C3)CC2)c1` (stereo not drawn), `COC(=O)[C@]12C[C@H](CC(=O)N3CCN(C(=O)C4CC4)CC3)C(=O)N(Cc3ccc4c(c3)OCO4)C1=C[C@H](C(C)(C)C)O[C@@H]2C` is higher in inhibition: -4.48% for the first, -0.19% for the second.

Compared with `COc1ccccc1-c1ccc([C@@H]2C[C@H]3[C@H](CON3C)CN2S(=O)(=O)c2cc(Cl)cc(Cl)c2)cc1`, `COC(=O)c1c(-c2ccc(OC)cc2)c2c(c3c4cc(OC)ccc4n(S(=O)(=O)c4ccc(F)cc4)c13)C(=O)N(C)C2` is higher in inhibition: -15.3% for the first, -0.62% for the second.

Going from `CC(=NNC(N)=O)c1ccc(Cl)c(-n2cccc2)c1` to `O=C(CSc1nnnn1-c1ccc(O)cc1)c1ccc(F)cc1`, the inhibition falls from 7.66% to 1.74%.

Compared with `CC[C@H](C)[C@H]1CNC(=O)C(=O)N1CC1CCN(CCc2ccc(OC)c(OC)c2)CC1`, `C[C@H](CO)N1C[C@H](C)[C@@H](CN(C)C(=O)Nc2ccccc2F)OCc2cn(nn2)CCCC1=O` is lower in inhibition: -3.91% for the first, -10.4% for the second.

Going from `COC(=O)C1=C(C)N(Cc2cccc(C(F)(F)F)c2)C(=NCc2cccc(C(F)(F)F)c2)NC1c1ccccc1C(F)(F)F` (stereo not drawn) to `CCOC(=O)/C=C/c1ccccc1O`, the inhibition rises from 4.19% to 8.09%.

First: C[C@@H]1ON(C)[C@H]2C[C@H]3c4cc(N5CCOCC5)ccc4CCN3C[C@@H]12
Second: Nc1ncnc2c1ncn2C1OC(CO)CC1O (stereo not drawn)
The inhibition of the first is higher: 11.7% for the first, 3.34% for the second.

Work on `OC(CCl)CCl` yielded an inhibition of 12.1%.

With `CCOC(=O)c1ccc(Nc2cc3ccccc3c(=O)[nH]2)cc1` the inhibition was 29.1% (active).
With `N#Cc1cc([N+](=O)[O-])ccc1Oc1cccc(/C=N/NC(=O)c2ccc(Cl)cc2)c1` the inhibition was 25.2% (active).
For `C=CCNc1nc(N)c(C(=C(C#N)C#N)c2ccccc2)s1`, the inhibition was 29.1% (active).
`O=c1/c(=C/c2ccc(CNS(=O)(=O)c3ccccc3)o2)sc2n1CCN=2` was tested, and the inhibition was 26% (active).
For `COc1ccc(-n2nnnc2SCC(=O)c2ccc(OC)c(OC)c2)cc1`, the inhibition was 27.3% (active).
